Inconclusive results are not listed. Activity calls are given as the source filed them. Calls come from the whole dose curve; as a rule, active = well fitted curve in the direction sought with a large enough effect; inconclusive = small, poorly fitted or top-dose-only effect, or another doubt; inactive = no such curve, though single readings can be large; an effect the other way counts as inactive or inconclusive.
What was measured:
[1] = NS1 protein of Zika virus - qHTS assay to identify small molecule inhibitors in human HEK 293 cells (AID 1347053);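 note: series mostly up to about 46 µM; plate controls were infected untreated cells for no effect and uninfected cells for full effect; nearly all actives have a fitted effect of over 55% in size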
Summary of the method: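 Following 20 h seeding, HEK 293 cells took compound, then 1 h later ZIKV MR766 (MOI = 0.5). Incubation ran 24 h at 37 C before TR-FRET detection of NS1; a drop in signal indicates inhibition.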

[2] = qHTS of pediatric cancer cell lines to identify multiple opportunities for drug repurposing: Primary screen for TC32 cells (AID 1347089); note: % is set by controls: 0 for no effect and ±100 for the full control effect; nearly all actives have a fitted effect of over 60% in size
Summary of the method: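 TC32 cells, 500-1,000/well in growth medium, compound-treated 48 h at 37 °C; viability from CellTiter-Glo luminescence. Primary screen: MIPE 11-point (0.78 nM–46 µM final), NPC 8-point (0.59 nM–46 µM final); confirmatory at 11-point dilutions.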

[3] = qHTS of pediatric cancer cell lines to identify multiple opportunities for drug repurposing: Primary screen for DAOY cells (AID 1347090);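 note: series mostly up to about 46 µM; plate controls were DMSO for no effect and bortezomib for full effect; nearly all actives have a fitted effect of over 55% in size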
Summary of the method: (§1)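 Cell viability, CellTiter-Glo luminescence; 500-1,000 cells/well, 8- or 11-point titration, 48 h compound exposure at 37 degrees C, 5% CO2. Controls: DMSO neutral, bortezomib 2.3 µM final as positive.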

[4] = qHTS of pediatric cancer cell lines to identify multiple opportunities for drug repurposing: Primary screen for SJ-GBM2 cells (AID 1347091);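 note: plate controls were DMSO neutral control for no effect and bortezomib for full effect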
Summary of the method: as §1

[5] = qHTS of pediatric cancer cell lines to identify multiple opportunities for drug repurposing: Primary screen for A673 cells (AID 1347092); note: % is set by controls: 0 for no effect and ±100 for the full control effect; nearly all actives have a fitted effect of over 45% in size
Summary of the method: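 A673 cells (500-1,000 cells/well) were treated 48 hours at 37 degrees C with compounds at 11-point (0.78 nM to 46 µM) or 8-point (0.59 nM to 46 µM) dilutions. Viability read by CellTiter-Glo luminescence; concentration-response curves fitted.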

[6] = qHTS of pediatric cancer cell lines to identify multiple opportunities for drug repurposing: Primary screen for SK-N-MC cells (AID 1347093);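 note: series mostly up to about 46 µM; plate controls were DMSO neutral control for no effect and bortezomib for full effect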
Summary of the method: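 Metabolically active cells were quantified by ATP-dependent luminescence (CellTiter-Glo, 15 min at room temperature) following 48 h treatment. Cells had been plated at 500-1,000 per well and settled for 5 h beforehand.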

[7] = qHTS of pediatric cancer cell lines to identify multiple opportunities for drug repurposing: Primary screen for BT-37 cells (AID 1347094);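 note: series mostly up to about 57 µM; plate controls were DMSO for no effect and bortezomib for full effect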
Summary of the method: (§2)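 Plated cells (500-1,000 per well, growth media) were allowed to settle for 5 hours, treated with compound dilutions for 48 hours, then lysed with CellTiter-Glo for 15 min at room temperature before luminescence reading.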

[8] = qHTS of pediatric cancer cell lines to identify multiple opportunities for drug repurposing: Primary screen for NB-EBc1 cells (AID 1347095);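 note: plate controls were DMSO neutral control for no effect and bortezomib for full effect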
Summary of the method: as §2

[9] = qHTS of pediatric cancer cell lines to identify multiple opportunities for drug repurposing: Primary screen for U-2 OS cells (AID 1347096);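 note: plate controls were DMSO wells for no effect and bortezomib positive control wells for full effect; nearly all actives have a fitted effect of over 50% in size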
Summary of the method: (§3)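 Cells (500-1,000/well) rested 5 h, then received compounds for 48 h; metabolically active cells were measured by CellTiter-Glo luminescence. Final concentrations spanned up to 46 µM (MIPE, 11-point) or 0.59 nM-46 µM (NPC, 8-point) in primary screens, 11-point in follow-ups.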

[10] = qHTS of pediatric cancer cell lines to identify multiple opportunities for drug repurposing: Primary screen for Saos-2 cells (AID 1347097); note: % is set by controls: 0 for no effect and ±100 for the full control effect; nearly all actives have a fitted effect of over 40% in size
Summary of the method: as §2

[11] = qHTS of pediatric cancer cell lines to identify multiple opportunities for drug repurposing: Primary screen for SK-N-SH cells (AID 1347098); note: % is set by controls: 0 for no effect and ±100 for the full control effect; nearly all actives have a fitted effect of over 65% in size
Summary of the method: as §3

[12] = qHTS of pediatric cancer cell lines to identify multiple opportunities for drug repurposing: Primary screen for LAN-5 cells (AID 1347100);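 note: plate controls were DMSO neutral control for no effect and bortezomib positive control for full effect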
Summary of the method: as §3

[13] = qHTS of pediatric cancer cell lines to identify multiple opportunities for drug repurposing: Primary screen for BT-12 cells (AID 1347101);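 note: plate controls were DMSO for no effect and bortezomib positive control for full effect; nearly all actives have a fitted effect of over 25% in size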
Summary of the method: as §3

[14] = qHTS of pediatric cancer cell lines to identify multiple opportunities for drug repurposing: Primary screen for Rh18 cells (AID 1347102); note: % is set by controls: 0 for no effect and ±100 for the full control effect; nearly all actives have a fitted effect of over 65% in size
Summary of the method: as §3

[15] = qHTS of pediatric cancer cell lines to identify multiple opportunities for drug repurposing: Primary screen for OHS-50 cells (AID 1347103);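 note: plate controls were DMSO neutral control for no effect and bortezomib positive control for full effect; nearly all actives have a fitted effect of over 40% in size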
Summary of the method: as §3

[16] = qHTS of pediatric cancer cell lines to identify multiple opportunities for drug repurposing: Primary screen for RD cells (AID 1347104);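 note: plate controls were DMSO for no effect and bortezomib for full effect; nearly all actives have a fitted effect of over 55% in size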
Summary of the method: as §2

[17] = qHTS of pediatric cancer cell lines to identify multiple opportunities for drug repurposing: Primary screen for control Hh wild type fibroblast cells (AID 1347106);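 note: series mostly up to about 46 µM; % is set by controls: 0 for no effect and ±100 for the full control effect; a drop in luminescence marks cytotoxicity and a rise apparent proliferation; nearly all actives have a fitted effect of over 55% in size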
Summary of the method: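 Viability after 48 h compound treatment at 37C, 500-1,000 cells/well, read as ATP luminescence with CellTiter-Glo. Primary screens used 11-point (MIPE, 0.78 nM-46 µM) or 8-point (NPC, 0.59 nM-46 µM) final concentrations; follow-up screens used 11-point dilutions.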

[18] = qHTS of pediatric cancer cell lines to identify multiple opportunities for drug repurposing: Primary screen for Rh30 cells (AID 1347107); note: series mostly up to about 46 µM; % is set by controls: 0 for no effect and ±100 for the full control effect; nearly all actives have a fitted effect of over 75% in size
Summary of the method: as §3

[19] = qHTS of pediatric cancer cell lines to identify multiple opportunities for drug repurposing: Primary screen for NB1643 cells (AID 1347099);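 note: plate controls were DMSO neutral control for no effect and bortezomib positive control for full effect; nearly all actives have a fitted effect of over 50% in size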
Summary of the method: as §2

[20] = qHTS of pediatric cancer cell lines to identify multiple opportunities for drug repurposing: Primary screen for MG 63 (6-TG R) cells (AID 1347105); note: % is set by controls: 0 for no effect and ±100 for the full control effect; nearly all actives have a fitted effect of over 50% in size
Summary of the method: as §2

O=C(/C=C/c1ccccc1)OCc1ccccc1
inactive: outcome [1] | outcome [2] | outcome [3] | outcome [4] | outcome [5] | Potency [6] | outcome [7] | outcome [8] | outcome [9] | outcome [10] | outcome [11] | outcome [12] | outcome [13] | outcome [14] | outcome [15] | outcome [16] | outcome [17] | outcome [18]

CC(=O)NS(=O)(=O)c1ccc(N)cc1
inactive: outcome [1] | outcome [2] | outcome [3] | outcome [4] | outcome [5] | Potency [6] | outcome [7] | outcome [8] | outcome [9] | outcome [10] | outcome [11] | Potency [19] | outcome [12] | outcome [14] | outcome [15] | outcome [16] | outcome [17] | outcome [18]

O=C(O)C(S)C(S)C(=O)O (stereo not given)
inactive: outcome [1] | outcome [2] | outcome [3] | outcome [4] | outcome [5] | Potency [6] | outcome [7] | outcome [8] | outcome [9] | outcome [10] | outcome [11] | outcome [12] | outcome [15] | outcome [16] | outcome [20] | outcome [17] | outcome [18]

NC(N)=NS(=O)(=O)c1ccc(N)cc1
inactive: outcome [1] | outcome [2] | outcome [3] | outcome [4] | outcome [5] | Potency [6] | outcome [7] | outcome [8] | outcome [9] | outcome [10] | outcome [11] | Potency [19] | outcome [12] | outcome [14] | outcome [15] | outcome [16] | outcome [20] | outcome [17] | outcome [18]

O=C1C(c2[nH]c3ccccc3c2O)=Nc2ccccc21
inactive: outcome [1] | outcome [2] | outcome [3] | outcome [4] | outcome [5] | Potency [6] | outcome [7] | outcome [8] | outcome [9] | outcome [10] | outcome [11] | Potency [19] | outcome [12] | outcome [13] | outcome [14] | outcome [16] | outcome [20] | outcome [17] | outcome [18]

CC(N)CCCC(C)(C)O (stereo not given)
inactive: outcome [1] | outcome [2] | outcome [3] | outcome [4] | outcome [5] | Potency [6] | outcome [7] | outcome [8] | outcome [9] | outcome [10] | outcome [11] | Potency [19] | outcome [12] | outcome [13] | outcome [16] | outcome [20] | outcome [17] | outcome [18]

CC1CCN(CCCC(=O)c2ccc(F)cc2)CC1
inactive: outcome [1] | outcome [2] | outcome [3] | outcome [4] | outcome [5] | Potency [6] | outcome [7] | outcome [8] | outcome [9] | outcome [10] | outcome [11] | Potency [19] | outcome [12] | outcome [13] | outcome [14] | outcome [16] | outcome [17] | outcome [18]

CC(C)CCCC(C)CCCC(C)CCCCC(C)CCCC(C)CCCC(C)C (stereo not given)
inactive: outcome [1] | outcome [2] | outcome [3] | outcome [4] | outcome [5] | Potency [6] | outcome [7] | outcome [8] | outcome [9] | outcome [10] | outcome [11] | outcome [12] | outcome [13] | outcome [14] | outcome [16] | outcome [17] | outcome [18]

NS(=O)(=O)c1ccc(C(=O)O)cc1
inactive: outcome [1] | outcome [2] | outcome [3] | outcome [4] | outcome [5] | Potency [6] | outcome [7] | outcome [8] | outcome [9] | outcome [10] | outcome [11] | Potency [19] | outcome [12] | outcome [14] | outcome [15] | outcome [16] | outcome [20] | outcome [17] | outcome [18]

NC(N)=NCCN1CCCCCCC1
inactive: activity change, negative = inhibition [1] -1.99% [at 0.593 µM] | activity change, negative = cytotoxic [2] 19.1% [at 0.594 µM] | activity change, negative = cytotoxic [3] 7.11% [at 0.597 µM] | activity change, negative = cytotoxic [4] 15.5% [at 0.597 µM] | activity change, negative = cytotoxic [5] 2.24% [at 0.597 µM] | activity change, negative = cytotoxic [6] -13.5% [at 0.597 µM] | activity change, negative = cytotoxic [7] 4.17% [at 0.745 µM] | activity change, negative = cytotoxic [8] 19.5% [at 0.597 µM] | activity change, negative = cytotoxic [9] 9.69% [at 0.597 µM] | activity change, negative = cytotoxic [10] 2.27% [at 0.597 µM] | activity change, negative = cytotoxic [11] -2% [at 0.741 µM] | activity change, negative = cytotoxic [19] 6.64% [at 0.597 µM] | activity change, negative = cytotoxic [12] 4.87% [at 0.597 µM] | activity change, negative = cytotoxic [14] 6.63% [at 0.597 µM] | activity change, negative = cytotoxic [15] 7.69% [at 0.73 µM] | activity change, negative = cytotoxic [16] 3.85% [at 0.597 µM] | activity change, negative = cytotoxic [20] 7.08% [at 0.597 µM] | activity change, negative = cytotoxic [17] 3.36% [at 0.597 µM] | activity change, negative = cytotoxic [18] 25.1% [at 0.597 µM]

CCc1nnc(NS(=O)(=O)c2ccc(N)cc2)s1
inactive: outcome [1] | outcome [2] | outcome [3] | outcome [4] | outcome [5] | Potency [6] | outcome [7] | outcome [8] | outcome [9] | outcome [10] | outcome [11] | Potency [19] | outcome [12] | outcome [14] | outcome [15] | outcome [16] | outcome [20] | outcome [17] | outcome [18]

CC(=O)Nc1ccc(OCCOCCOc2ccc(NC(C)=O)cc2)cc1
inactive: outcome [1] | outcome [2] | outcome [3] | outcome [4] | outcome [5] | Potency [6] | outcome [7] | outcome [8] | outcome [9] | outcome [10] | outcome [11] | Potency [19] | outcome [12] | outcome [13] | outcome [16] | outcome [20] | outcome [17] | outcome [18]

CC(C)CCOC(=O)c1ccc(N(C)C)cc1
inactive: outcome [1] | outcome [2] | outcome [3] | outcome [4] | outcome [5] | Potency [6] | outcome [7] | outcome [8] | outcome [9] | outcome [10] | outcome [11] | outcome [12] | outcome [13] | outcome [14] | outcome [15] | outcome [16] | outcome [20] | outcome [17] | outcome [18]

c1ccc2[nH]ccc2c1
inactive: outcome [1] | outcome [2] | outcome [3] | outcome [4] | outcome [5] | Potency [6] | outcome [7] | outcome [8] | outcome [9] | outcome [10] | outcome [11] | outcome [12] | outcome [13] | outcome [14] | outcome [15] | outcome [16] | outcome [17] | outcome [18]

CC[C@H](C)[C@H](N)C(=O)O
inactive: outcome [1] | outcome [2] | outcome [3] | outcome [4] | outcome [5] | Potency [6] | outcome [7] | outcome [8] | outcome [9] | outcome [10] | outcome [11] | outcome [12] | outcome [13] | outcome [14] | outcome [15] | outcome [16] | outcome [20] | outcome [17] | outcome [18]

From PubChem BioAssay (NCATS)
